Compounds without any hit were thinned out: in the full panel of roughly 83,000, 20% have a hit.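 The test compound was applied at a single concentration to cells in 96-well plates for 48 hours, and percent growth was recorded.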 The source made the active and inactive calls. Rule for the calls: active = growth percent below 10; inactive = the rest.
system: MDA-MB-468 breast; assay: NCI-60 one-dose screen, 48 h (100 = growth as untreated, 0 = no growth, -100 = all killed); settings: 10 µM unless noted

`Clc1ccc2nc3nc4ccc[nH]c4cc3c2c1` was tested. Which growth did it give?
Its growth is -31.5% (active).

Which growth does the source give for `O=C(CCl)N1c2ccccc2Sc2ccc3ccccc3c21` here?
Its growth is -76.1% (active).

For `COc1ccc(-c2c(-c3cc(OC)c(OC)c(OC)c3)noc2N)cc1`, which growth is on record?
The growth was -5.06% (active).

With `N#CC1=C(N)Oc2c(sc3c(Br)cccc23)C1c1ccc(F)cc1` (configuration not stated) as the compound, how does the growth read?
Its growth is 11% (inactive).

How did the growth turn out when `COc1ccc2nc3cc(Cl)ccc3c(N3CCN(c4ccnc(N5CCN(C)CC5)n4)CC3)c2c1` was run?
The growth was -51.9% (active).

For `CCCc1n(Cc2ccc3ccccc3n2)cc[n+]1Cc1ccc2ccccc2c1`, which growth is on record?
Its growth is -28.4% (active).

How did the growth turn out when `c1cc(C2=N[C@@H]3c4ccccc4C[C@@H]3O2)nc(C2=N[C@@H]3c4ccccc4C[C@@H]3O2)c1` was run?
The growth was 95.8% (inactive).

With `Cc1cc(NS(=O)(=O)c2ccc(NC(=O)COc3ccc(-c4cc5ccccc5[nH]4)cc3)cc2)no1` as the compound, how does the growth read?
Its growth is -0.467% (active).

How did the growth turn out when `COc1ccc(-c2nn(-c3cccc(NC(=O)Nc4cc(C(F)(F)F)cc(C(F)(F)F)c4)c3)cc2-c2ccncc2)cc1Cl` was run?
Its growth is 17.7% (inactive).

`CCN1CCN(Cc2cn(CC(=O)Nc3ccc4c(ccn4Cc4ccccc4)c3)nn2)CC1` was tested. Which growth did it give?
Its growth is 97.2% (inactive).

With `CCOC(=O)c1cnc2ccc(Br)cc2c1Nc1cccc(S(N)(=O)=O)c1` as the compound, how does the growth read?
The growth was 106% (inactive).

With `CCCCOC(=O)c1cccc([N+](=O)[O-])c1` as the compound, how does the growth read?
The growth was 101% (inactive).

How did the growth turn out when `Clc1ccc2c(NCCCCNc3nc(N4CCOCC4)nc4ccccc34)ccnc2c1` was run?
The growth was 24.9% (inactive).

`Nc1ncnc2c1ncn2C1(CO)OCC(O)C(O)C1O` (configuration not stated) was tested. Which growth did it give?
The growth was 108% (inactive).

How did the growth turn out when `COc1ccc2nc(-c3ccc(Cl)cc3)cc(C(=O)N3N=C(c4ccc(N)cc4)CC3c3ccccc3)c2c1` (configuration not stated) was run?
The growth was 30.9% (inactive).

`CCn1c2ccccc2c2cc(NC(=O)Nc3ccc([N+](=O)[O-])cc3C)ccc21` was tested. Which growth did it give?
The growth was 7.62% (active).

With `COc1ccc(-c2nn(-c3ccc(S(C)(=O)=O)cc3)cc2/C=N/O)cc1` as the compound, how does the growth read?
The growth was 117% (inactive).

With `CC1CC(=O)C2=C(C1)Nc1ccc(Br)cc1CC2c1c[nH]c2ccc(Br)cc12` (configuration not stated) as the compound, how does the growth read?
Its growth is -3.65% (active).

Which growth does the source give for `CCCN1C=C/C(=C\C(=O)n2ccc3ccccc32)c2ccccc21` here?
Its growth is 7.36% (active).

Which growth does the source give for `CCCCn1c(=O)[nH]c(N)c(C(c2ccc(F)cc2)c2c(N)[nH]c(=O)n(CCCC)c2=O)c1=O` here?
The growth was 51.2% (inactive).

`CC(C)CSc1ncnc2nc[nH]c12` was tested. Which growth did it give?
The growth was 104% (inactive).

Which growth does the source give for `COc1ccc(-c2nn(-c3ccc(NC(=O)Nc4ccc(Cl)c(C(F)(F)F)c4)cc3)cc2-c2ccncc2)cc1Cl` here?
Its growth is -46.4% (active).

How did the growth turn out when `COc1ccc2c(c1)CCNC21C(=O)Nc2c(Br)cc(Br)cc21` (configuration not stated) was run?
The growth was 137% (inactive).

With `COC1(OC)C2(Cl)C=C(c3ccccc3)C1(Cl)C(Cl)=C2Cl` (configuration not stated) as the compound, how does the growth read?
The growth was 108% (inactive).

For `[2H]C([2H])([2H])Oc1ccc(/C=C/C(=O)/C=C(O)/C=C/c2ccc(OC([2H])([2H])[2H])c(OC([2H])([2H])[2H])c2)cc1OC([2H])([2H])[2H]`, which growth is on record?
The growth was 1.44% (active).

For `Nc1ccc(SSc2ccc(N)cc2)cc1`, which growth is on record?
Its growth is 101% (inactive).

How did the growth turn out when `CN1CCN(C(=O)c2c3c(n4ccccc24)C(=O)c2ncccc2C3=O)CC1` was run?
Its growth is 88.4% (inactive).

How did the growth turn out when `Cc1ccc2nc(-c3ccc(OCC(=O)N=Nc4c(O)[nH]c5ccccc45)cc3)[nH]c2c1` was run?
Its growth is 60.6% (inactive).

For `CCNCCCn1c2c(c3ccc(Cl)cc3c1=O)C(=O)c1cc(OC)cnc1-2`, which growth is on record?
Its growth is 5.92% (active).

For `O=C(Nc1ccc2c(c1)OCCO2)C(=O)c1c[nH]c2ccccc12`, which growth is on record?
Its growth is -0.365% (active).

Which growth does the source give for `COc1ccc2c(CCc3ccc(Cl)cc3)c3[n+](cc2c1OC)CCc1cc2c(cc1-3)OCO2` here?
Its growth is -11.7% (active).

With `O=C(O)c1cccc(CN2CCN(c3cc4c(cc3F)c(=O)c(C(=O)O)cn4C3CC3)CC2)c1O` as the compound, how does the growth read?
Its growth is 101% (inactive).

Which growth does the source give for `C=C(C)[C@@H]1CC[C@]2(C)[C@H](CC=C3[C@@H]4[C@@H](C)[C@H](C)CC[C@]4(C(N)=O)CC[C@]32C)[C@@]1(C)CCC#N` here?
Its growth is 0.182% [100 µM] (active).

`COc1nc2c(cc1S(=O)(=O)c1ccccc1)CCc1c-2cnn1-c1ccccc1` was tested. Which growth did it give?
Its growth is 45.3% (inactive).

With `COc1cccc(CC(C)=C(c2ccc(OCCN3CCCCC3)cc2)c2ccc(OCCN3CCCCC3)cc2)c1` as the compound, how does the growth read?
Its growth is -82.8% (active).

Which growth does the source give for `O=C(O)CC1=CCCCC1` here?
The growth was 102% (inactive).

For `O=[N+]([O-])c1ccc2c(N=Nc3ccc4ccccc4c3O)c(O)cc(S(=O)(=O)O)c2c1`, which growth is on record?
Its growth is 106% (inactive).

Reference: PubChem BioAssay (NCI)
